Results: PubChem BioAssay (Tox21)
Results filed as inconclusive are left out. The source holds several records for some structures; these can differ, active in one and inactive in another. The source made the active and inactive calls. Unless noted, calls follow the shape of the full dose curve.

What was measured:
[1] = Nuclear factor erythroid 2-related factor 2/antioxidant responsive element (Nrf2/ARE) small molecule agonists: qHTS cell viability counter screen in human keratinocytes (AID 1919968; active = well fitted curve in the direction sought with a large enough effect in the repeat runs; an effect the other way counts as inactive or inconclusive; also: nearly all actives have a fitted effect of over 55% in size)
How it was run: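 HaCaT ARE reporter line, 1,500 cells/well; 5 h settle, 37 C/5% CO2; cpd in DMSO pinned; 23 h exposure; CellTiter-Fluor, 1 h; fluorescence.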

[2] = Nuclear factor erythroid 2-related factor 2/antioxidant responsive element (Nrf2/ARE) small molecule agonists: luciferase reporter gene qHTS assay in human keratinocytes (AID 1919969); also: nearly all actives have a fitted effect of over 35% in size; also: potency is read from the fitted curve at half-maximal effect
[3] = target: Gonadotropin-releasing hormone receptor (Homo sapiens) (UniProt P30968); test: Human gonadotropin-releasing hormone receptor (GnRHR) small molecule agonists, calcium flux assay in GnRHR-HEK293 cells (AID 1920063); also: nearly all actives have a fitted effect of over 35% in size
How it was run: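 GnRHR-HEK293, 1500 cells/well, 18 h 37 C/5% CO2; Ca dye 1 h 37 C; cpd pinned (DMSO), agonist mode; kinetic FL 480/540, 3 min, 1 s reads; 15 conc, n=3.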

[4] = target: KiSS-1 receptor (Homo sapiens) (UniProt Q969F8); test: Human kisspeptin (KISS1R) small molecule agonists, calcium flux assay in KISS1R-HEK293 cells (AID 1920064; active = well fitted curve in the direction sought with a large enough effect in the repeat runs; an effect the other way counts as inactive or inconclusive)
How it was run: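 Stable human KISS1R HEK293 line; 18 h plating, 37 C/5% CO2; calcium dye 1 h 37 C; compound pin transfer; kinetic fluorescence Ex/Em 480/540, 3 min.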

[5] = G protein-coupled receptor (GPCR) small molecule agonists, calcium flux assay: HEK293 wild type cell line counter screen (AID 1920065)
How it was run: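 Kinetic fluorescence at Ex/Em 480/540, recorded every second over 3 min, served as the read-out after compound addition. Each compound was tested at 15 concentrations in triplicate on cells pre-loaded with calcium dye for 1 h.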

[6] = p53 small molecule agonists, cell-based qHTS assay with human liver microsomes (AID 1963577);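 also: p53 response element beta-lactamase reporter cells with liver microsomes plus NADPH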
How it was run: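 16 h, 37 C exposure of p53RE-bla cells to compounds with human liver microsomes and NADPH (0.5 mg/mL final each); detection via LiveBLAzer mixture, 2 h dark at room temperature.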

[7] = p53 small molecule agonists, cell-based qHTS assay with rat liver microsomes (AID 1963578)
How it was run: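 With rat liver microsomes and NADPH present (0.5 mg/mL final each), p53RE-bla cells are treated with compound for 16 h at 37 C. LiveBLAzer detection mixture is then applied for 2 h at room temperature in the dark.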

[8] = p53 small molecule agonists, cell-based qHTS assay with human liver microsomes: qHTS cell viability counter screen (AID 1963579); also: nearly all actives have a fitted effect of over 45% in size
How it was run: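 In this multiplexed counter screen, the reporter plates were subsequently treated with CellTiter-Glo so that cell viability, reflected by luminescence, could be recorded for p53RE-bla cells dosed 16 h with compounds under microsomal activation (HLM and NADPH).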

[9] = p53 small molecule agonists, cell-based qHTS assay with rat liver microsomes: qHTS cell viability counter screen (AID 1963580); also: nearly all actives have a fitted effect of over 45% in size
How it was run: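 In HCT-116 cells carrying a p53 response element-bla reporter, compounds were metabolically activated in situ by rat liver microsomes with NADPH over 16 h. Cell ATP content then served as the cytotoxicity measure.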

[10] = p53 small molecule agonists, cell-based qHTS assay: qHTS cell viability counter screen (AID 1963581); also: nearly all actives have a fitted effect of over 45% in size
How it was run: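 HCT-116 p53RE-bla cells, 4,000/well, plated 5 h before compound pin transfer; 16 h at 37 C; bla substrate 2 h RT; then CellTiter-Glo, 30 min RT, luminescence.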

[11] = p53 small molecule agonists, cell-based qHTS assay (AID 1963582; active = well fitted activation curve with a large enough effect in the signal ratio in the repeat runs, not every such curve was filed as active; the % refers to the signal ratio)
How it was run: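 Reporter line: p53RE-bla. Pre-incubation 5 h, 37 C, 5% CO2; compound (DMSO, pin tool) 16 h, 37 C; B/G FRET substrate 2 h RT; fluorescence intensity read.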

[12] = target: 5-hydroxytryptamine receptor 2A (Homo sapiens) (UniProt P28223); test: 5-hydroxytryptamine receptor 2A (HTR2A) small molecule antagonists, cell-based qHTS assay (AID 1963586); also: nearly all actives have a fitted effect of over 45% in size
How it was run: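 Antagonist-mode intracellular calcium assay: DOI (4 nM) added after 5 min compound pre-incubation at room temperature to dye-loaded HTR2A-CHO cells. Fluorescence followed for 3 min, sampled every second.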

[13] = target: 5-hydroxytryptamine receptor 2A (Homo sapiens) (UniProt P28223); test: 5-hydroxytryptamine receptor 2A (HTR2A) small molecule agonists, cell-based qHTS assay (AID 1963587); also: nearly all actives have a fitted effect of over 30% in size
How it was run: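 HTR2A-CHO cells, plated 18 h at 37 C/5% CO2, dye-loaded 1 h at 37 C; compounds in DMSO added by pin tool (agonist mode). Intracellular calcium flux read as kinetic fluorescence on FDSS over 2 min at 1 s intervals.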

[14] = target: Muscarinic acetylcholine receptor M1 (Homo sapiens) (UniProt P11229); test: Cholinergic receptor muscarinic 1 (CHRM1) small molecule antagonists, cell-based qHTS assay (AID 1963588); also: nearly all actives have a fitted effect of over 40% in size
How it was run: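 CHRM1-CHO calcium-flux assay, antagonist mode. Cells were seeded 18 h, dye-loaded 1 h at 37 C and given compound for 5 min at RT, then acetylcholine was added at 50nM. FDSS fluorescence was read 3 min; 15 concentrations, three runs.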

[15] = target: Muscarinic acetylcholine receptor M1 (Homo sapiens) (UniProt P11229); test: Cholinergic receptor muscarinic 1 (CHRM1) small molecule agonists, cell-based qHTS assay (AID 1963589); also: nearly all actives have a fitted effect of over 35% in size
How it was run: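 Human M1 in stable CHO line; 18 h plating, 1 h dye load 37 C; cpd added (agonist mode); Ca2+ fluorescence kinetic read, 1 s intervals; 15 conc, 3 runs.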

[16] = cAMP Responsive Elements (CRE) small molecule agonists, cell-based qHTS assay (AID 1963590)
How it was run: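 HEK 293T CRE-bla, 2,000 cells/well, 18 h preincubation 37 C/5% CO2; cpds (DMSO) pinned, 3 h; LiveBLAzer B/G FRET substrate, 2 h RT.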

[17] = cAMP Responsive Elements (CRE) small molecule antagonists, cell-based qHTS assay (AID 1963591; active = well fitted inhibition curve with a large enough effect in the signal ratio in the repeat runs, not every such curve was filed as active; the % refers to the signal ratio)
How it was run: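 Beta-lactamase reporter read by FRET substrate (LiveBLAzer B/G) after 2 h at room temperature. CRE-bla HEK293T cells had received compound plus 0.25 uM (final) NKH477 for 3 h at 37 °C.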

[18] = target: Beta-2 adrenergic receptor (Homo sapiens) (UniProt P07550); test: Adrenergic beta2 receptor (ADRB2) small molecule antagonists, cell-based qHTS assay (AID 1963592); also: series mostly up to about 92 µM; nearly all actives have a fitted effect of over 50% in size
How it was run: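 Cells (CHO, stable ADRB2 overexpression) incubated 18-20hr at 37C; compounds added from DMSO; agonist mix (1nM isoproterenol, 100uM IBMX, 25uM Ro-20-1724) added; 0.5hr RT; d2-cAMP and anti-cAMP-cryptate added; 1hr RT; 665/615 nm read.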

[19] = target: D(2) dopamine receptor (Homo sapiens) (UniProt P14416); test: Dopamine D2 receptor (DRD2) small molecule agonists, cell-based qHTS assay (AID 1963594); also: nearly all actives have a fitted effect of over 35% in size
How it was run: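 HEK293 cells stably expressing DRD2 were cultured 24 h at 37 C, then given Ro20-1724 (0.1 mM final) and compounds for 10 min at room temperature. NKH477 (200nM) was then added for 30 min. cAMP was read by HTRF.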

[20] = target: D(2) dopamine receptor (Homo sapiens) (UniProt P14416); test: Dopamine D2 receptor (DRD2) small molecule antagonists, cell-based qHTS assay (AID 1963595; active = well fitted inhibition curve with a large enough effect in the signal ratio in the repeat runs, with a control signal flat; the % refers to the signal ratio)
How it was run: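 HTRF cAMP read-out at 665 and 620 nm emission (340 nm excitation). Antagonist mode: compounds were tested against 12 nM quinpirole in DRD2-HEK293 cells, with 200 nM NKH477 raising cAMP and 0.1 mM Ro20-1724 blocking its breakdown.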

Measured: Potency

Beta-2 adrenergic receptor (Homo sapiens), sequence (P07550 whole entry, looked up): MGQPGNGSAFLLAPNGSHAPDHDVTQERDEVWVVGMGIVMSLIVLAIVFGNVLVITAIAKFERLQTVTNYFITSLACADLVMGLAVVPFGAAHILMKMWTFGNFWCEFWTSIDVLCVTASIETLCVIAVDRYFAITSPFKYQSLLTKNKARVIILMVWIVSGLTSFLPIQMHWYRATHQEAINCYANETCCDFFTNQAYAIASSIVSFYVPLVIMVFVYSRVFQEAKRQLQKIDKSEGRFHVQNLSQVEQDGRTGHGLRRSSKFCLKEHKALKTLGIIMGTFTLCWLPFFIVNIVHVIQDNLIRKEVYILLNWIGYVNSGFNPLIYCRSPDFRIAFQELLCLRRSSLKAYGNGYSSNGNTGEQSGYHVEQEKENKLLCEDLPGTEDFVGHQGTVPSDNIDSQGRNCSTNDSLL
Gonadotropin-releasing hormone receptor (Homo sapiens), sequence (P30968 whole entry, looked up): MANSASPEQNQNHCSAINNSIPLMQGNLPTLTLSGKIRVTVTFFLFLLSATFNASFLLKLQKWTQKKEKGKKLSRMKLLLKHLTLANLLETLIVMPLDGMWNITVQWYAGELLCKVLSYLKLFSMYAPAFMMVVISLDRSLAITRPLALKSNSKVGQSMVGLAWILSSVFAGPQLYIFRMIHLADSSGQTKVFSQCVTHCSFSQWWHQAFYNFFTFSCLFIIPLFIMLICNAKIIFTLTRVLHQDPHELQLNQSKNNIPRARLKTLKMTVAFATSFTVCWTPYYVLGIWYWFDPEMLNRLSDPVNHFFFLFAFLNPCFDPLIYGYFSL
KiSS-1 receptor (Homo sapiens), sequence (Q969F8 whole entry, looked up): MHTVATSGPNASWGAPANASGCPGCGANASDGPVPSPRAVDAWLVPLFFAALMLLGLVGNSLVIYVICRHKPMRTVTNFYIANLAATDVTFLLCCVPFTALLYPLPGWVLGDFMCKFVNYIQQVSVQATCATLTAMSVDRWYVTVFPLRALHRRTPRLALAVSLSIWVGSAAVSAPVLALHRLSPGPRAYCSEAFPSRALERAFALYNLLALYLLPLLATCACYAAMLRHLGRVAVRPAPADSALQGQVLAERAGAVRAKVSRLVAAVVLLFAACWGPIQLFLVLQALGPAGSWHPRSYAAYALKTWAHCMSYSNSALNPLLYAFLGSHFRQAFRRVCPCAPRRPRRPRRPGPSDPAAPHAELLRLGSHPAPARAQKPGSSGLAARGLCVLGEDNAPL
5-hydroxytryptamine receptor 2A (Homo sapiens), sequence (P28223 whole entry, looked up): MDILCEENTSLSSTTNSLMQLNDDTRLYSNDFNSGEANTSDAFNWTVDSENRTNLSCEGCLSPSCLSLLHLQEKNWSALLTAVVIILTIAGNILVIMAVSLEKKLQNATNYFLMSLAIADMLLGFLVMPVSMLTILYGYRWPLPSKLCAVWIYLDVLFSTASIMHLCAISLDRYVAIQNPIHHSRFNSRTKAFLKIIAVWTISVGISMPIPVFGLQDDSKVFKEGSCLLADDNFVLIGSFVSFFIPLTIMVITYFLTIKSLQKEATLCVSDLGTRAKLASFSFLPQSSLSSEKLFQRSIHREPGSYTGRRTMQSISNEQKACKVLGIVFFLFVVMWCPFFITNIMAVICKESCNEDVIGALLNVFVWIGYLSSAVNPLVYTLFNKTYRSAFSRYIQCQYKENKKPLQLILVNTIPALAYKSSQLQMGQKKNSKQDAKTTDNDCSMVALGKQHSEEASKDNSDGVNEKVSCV
D(2) dopamine receptor (Homo sapiens), sequence (P14416 whole entry, looked up): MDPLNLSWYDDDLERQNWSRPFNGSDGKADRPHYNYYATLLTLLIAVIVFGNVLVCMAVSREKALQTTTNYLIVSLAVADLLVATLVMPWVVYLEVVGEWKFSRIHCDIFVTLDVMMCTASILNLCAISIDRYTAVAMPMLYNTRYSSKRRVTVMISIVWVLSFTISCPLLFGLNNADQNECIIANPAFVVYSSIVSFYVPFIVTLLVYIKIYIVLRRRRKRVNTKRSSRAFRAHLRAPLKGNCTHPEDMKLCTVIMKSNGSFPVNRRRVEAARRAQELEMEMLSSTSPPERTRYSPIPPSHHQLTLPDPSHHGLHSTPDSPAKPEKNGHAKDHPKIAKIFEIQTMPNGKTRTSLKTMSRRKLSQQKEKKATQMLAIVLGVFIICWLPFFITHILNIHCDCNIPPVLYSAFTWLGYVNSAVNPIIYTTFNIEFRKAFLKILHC
Muscarinic acetylcholine receptor M1 (Homo sapiens), sequence (P11229 whole entry, looked up): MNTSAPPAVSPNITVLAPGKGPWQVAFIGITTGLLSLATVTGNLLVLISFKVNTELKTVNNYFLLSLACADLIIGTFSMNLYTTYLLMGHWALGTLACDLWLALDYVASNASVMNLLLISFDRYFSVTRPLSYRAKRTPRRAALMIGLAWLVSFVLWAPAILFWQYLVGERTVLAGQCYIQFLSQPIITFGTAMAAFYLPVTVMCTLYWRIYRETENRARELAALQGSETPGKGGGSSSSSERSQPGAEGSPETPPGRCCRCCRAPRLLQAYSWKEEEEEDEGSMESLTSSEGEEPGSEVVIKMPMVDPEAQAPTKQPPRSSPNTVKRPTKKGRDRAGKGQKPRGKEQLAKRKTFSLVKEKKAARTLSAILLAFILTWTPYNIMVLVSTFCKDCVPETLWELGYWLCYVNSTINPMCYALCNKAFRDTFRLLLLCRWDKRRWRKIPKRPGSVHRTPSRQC

COC(=O)CCCCC(=O)OC
inactive: all assays above

Cc1cc(C)c(C)cc1C
not listed: [18]
inactive: all other assays above

Cc1cccc([N+](=O)[O-])c1C
inactive: all assays above

CN(C)C(=O)Nc1ccc(Cl)c(Cl)c1
inactive: all assays above

Cc1ncc(CO)c(CO)c1O
not listed: [18]
inactive: all other assays above

CCCCCCCC/C=C\CCCCCCCC(=O)O
inactive: all assays above

CC(C)(N)CO
inactive: all assays above

Nc1cc(Cl)c(N)c(Cl)c1
68 µM (active) and inactive: [2]
not listed: [18] | [20]
inactive: all other assays above
